# Measured values published in PubChem BioAssay (NCI).
# About 83,000 compounds went through this panel and 20% of them were active in at least one assay; those are over-represented in the sample as a whole.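 Single-dose data. Exposure time 48 hours. Values below 10 considered active.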 A number with no mark means an inactive call. Calls of active or inactive are those of the source.
# How the values were obtained:
# Experiment in all cases: NCI-60 one-dose screen, 48 h (100 = growth as untreated, 0 = no growth, -100 = all killed)
# Details in all cases: 10 µM unless noted
# SR leukemia = system: SR leukemia
# RPMI-8226 leukemia = system: RPMI-8226 leukemia
# OVCAR-8 ovarian = system: OVCAR-8 ovarian
# OVCAR-5 ovarian = system: OVCAR-5 ovarian
# OVCAR-4 ovarian = system: OVCAR-4 ovarian
# IGROV1 ovarian = system: IGROV1 ovarian
# OVCAR-3 ovarian = system: OVCAR-3 ovarian
# HS 578T breast = system: HS 578T breast
# NCI/ADR-RES ovarian = system: NCI/ADR-RES ovarian
# SK-OV-3 ovarian = system: SK-OV-3 ovarian
Compound,growth (SR leukemia),growth (RPMI-8226 leukemia),growth (OVCAR-8 ovarian),growth (OVCAR-5 ovarian),growth (OVCAR-4 ovarian),growth (IGROV1 ovarian),growth (OVCAR-3 ovarian),growth (HS 578T breast),growth (NCI/ADR-RES ovarian),growth (SK-OV-3 ovarian)
CCN1C(=O)N(CC)C2C1NN=c1s/c(=C\c3ccccn3)c(=O)n12 (centres undefined),5.28% (active),22.5%,31.2%,58.9%,50.2%,43.7%,2.57% (active),7.13% (active),2.1% (active),
NC(=O)c1cccc(N2Cc3ccccc3OC3=C2C(=O)c2c(O)ccc(O)c2C3=O)c1,-5.71% (active),-13.4% (active),-41.9% (active),-68.1% (active),-93.5% (active),,-94.2% (active),20.9%,10%,20.8%
C=C1C(=O)O[C@H]2[C@H]1CC/C(COC(=O)NCc1ccc(OC)cc1)=C\CC[C@@]1(C)O[C@@H]21,-1.29% (active),25.8%,21.5%,78.2%,41.2%,,5.71% (active),59.2%,86.9%,84.8%
CCCCCCCCCCn1cc[n+](C)c1,104%,116%,11.5%,45.6%,22.7%,,45.9%,30.3%,82.2%,44.5%
O=C1NCC(c2cc3ccccc3[nH]c2=O)Nc2ccccc21 (centres undefined),100%,106%,103%,91.2%,104%,,111%,99.4%,111%,89.9%
COc1cc(C(=O)/C=C/c2cc(C(=O)c3cc(OC)c(OC)c(OC)c3)ccc2OC)ccc1N,-7.95% (active),-9.87% (active),4.2% (active),-54.1% (active),,-12.7% (active),-53% (active),46.1%,1.57% (active),32.5%
Nc1nc(-c2ccccc2)cs1,94.5%,109%,100%,,102%,113%,102%,104%,110%,99.4%
NC(=O)c1c(NC(=O)c2ccc3c(c2)OCO3)sc2c1CCC(=O)C2,-19.6% (active),-34.9% (active),-15.9% (active),,-70.8% (active),-17.1% (active),-47% (active),16.7%,-6.35% (active),-11.7% (active)
COc1ccc(/C=C/C(=O)/C=C/c2cc3ccc(Cl)cc3[nH]c2=O)cc1,-0.34% (active),19.9%,81.4%,,92.9%,,75.4%,90.5%,103%,91%
Clc1ccc2c(c1)NC1(CCSc3ccccc31)n1nccc1-2 (centres undefined),91.6%,94.6%,,92.6%,103%,102%,94.6%,110%,98.6%,111%
CCN(C(=O)c1cc2ncccc2[nH]1)[C@H]1CCC[C@@H](NCc2cccc(F)c2)C1,99.6%,91.8%,103%,,104%,91.1%,95.7%,109%,89.1%,103%
Cc1cccc(NC(=O)c2sc3nc4c(cc3c2N)CCC4)c1C,25%,-5.02% (active),14.1%,44%,,44.6%,,28.6%,-16.2% (active),37.9%
COC(=O)[C@H]1[C@H](OC)[C@@H](OC(=O)/C=C/c2ccncc2)CC2CN3CCc4c([nH]c5cc(OC)ccc45)[C@@H]3C[C@@H]21 (some centres undefined),78.3%,57.4%,81%,,60.8%,85.2%,89.8%,77.5%,81.8%,89.1%
CCn1cc(C2NC(=O)c3cc(F)ccc3N2)c2cccc(Cl)c21 (centres undefined),-10.1% (active),9.88% (active),-35.9% (active),,39.4%,18.2%,6.84% (active),12.4%,1.68% (active),27.7%
COc1ccc(/C=C/c2nc(N3CCOCC3)c3nc(Cl)c(Cl)cc3n2)cc1OC,83.3%,98.7%,99%,,108%,,,,99.4%,105%
Cc1nc(Nc2cccnc2)sc1C(=O)/C=C/c1ccc(Cl)cc1,6.11% (active),-4.94% (active),,37.3%,82.4%,14.9%,7.38% (active),98.9%,35.4%,81.3%
O=C1NC(Cc2c[nH]c3ccccc23)C(=O)N1Cc1ccc(Cl)cc1 (centres undefined),90.1%,73.1%,97.9%,,96.9%,85.2%,106%,108%,106%,101%
COc1ccc(C2CC(c3cccs3)=NN2c2ccc(S(=O)(=O)NC(=O)NCc3cccc(OC)c3)cc2)cc1 (centres undefined),75.8%,95.3%,107%,,103%,108%,106%,97.5%,103%,82.6%
CN(C)C/C=C/C(=O)Nc1cc2c(Nc3ccc(F)c(Cl)c3F)ncnc2cc1OCCOC(F)F,14.8%,11.4%,26.6%,,16%,-15.6% (active),-15.4% (active),-19.2% (active),20.1%,0.142% (active)
COC(=O)c1cc(-c2cccs2)c(C#N)c(N)c1C#N,94.5%,99.7%,98.9%,105%,,94.2%,108%,102%,106%,101%
Cc1c(C2=NNC(c3ccc4c(c3)OCO4)C2)[n+]([O-])c2ccccc2[n+]1[O-] (centres undefined),92.2%,98.9%,109%,,76.3%,84.4%,93.4%,94.3%,95.4%,97.1%
